For experiment [1] the following is noted: Ebola virus entry assay, green fluorescence channel.
For experiment [2] the following is noted: Ebola virus entry assay, ratio channel.
The conditions of experiment [3]: Ebola virus entry assay, green channel fluorescence.
For experiment [4] the following is noted: Ebola virus entry assay, reporter ratio channel; AC50: Channel type: primary unless noted; outcome: Channel type: primary unless noted.
The nature of experiment [5]: qHTS profiling of the MIPE4 collection as inhibitors of Plasmodium falciparum (3D7) proliferation (AID 743344).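 Further: scaled between DMSO vehicle wells and 0.29 µM artemisinin as full inhibition.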 To be noted: P. falciparum 3D7 in erythrocytes, SYBR Green DNA fluorescence, 72 h; at 28.5 µM (top of the series) unless noted. Summed up:
(§1)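 Erythrocytes infected with P. falciparum (0.3% parasitemia, 2.5% hematocrit) incubated with compounds 72 h at 37 C, 5% CO2. Lysis with saponin/Triton buffer containing SYBR Green I, overnight at room temperature in the dark; DNA fluorescence (485/535 nm) normalised to 0.29 uM artemisinin and DMSO.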
Background: In qHTS, concentration-response curves come from the screen itself.

Experiment [6] is described as follows: qHTS profiling of the MIPE4 collection as inhibitors of Plasmodium falciparum (DD2) proliferation (AID 743345). To be noted: P. falciparum Dd2 in erythrocytes, SYBR Green DNA, 72 h; at 28.5 µM (top of the series) unless noted. In a few lines:
as §1

Experiment [7] can be described thus: qHTS profiling of the MIPE4 collection as inhibitors of Plasmodium falciparum (DD2) proliferation (Rep 2) (AID 743346). To be noted: P. falciparum Dd2 in erythrocytes, SYBR Green DNA, 72 h; at 28.5 µM (top of the series) unless noted. Summed up: as §1
Experiment [8] is described as follows: qHTS profiling of the MIPE4 collection as inhibitors of Plasmodium falciparum (HB3) proliferation (AID 743347).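 Further: plate controls were DMSO vehicle wells for no effect and artemisinin wells for full effect.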 To be noted: P. falciparum HB3 in erythrocytes, SYBR Green DNA, 72 h; at 28.5 µM (top of the series) unless noted. Summed up:
as §1

For some of these results: Potency and affinity values are given separately. Activity calls are given as the source filed them. How the calls were made is not given here.

One may read the AC50 as the midpoint of the concentration-response curve, whichever way the signal moves.
Wherever efficacy is given: 0% is about no effect.

As for `CC(=O)NCCCCCC(=O)O`, the efficacy in experiment [1] is -20.5% (inactive). Moreover, the outcome in experiment [2], in experiment [3] and in experiment [4] was inactive.

On to `CC(C)(C)NCC(O)c1cc(Cl)c(N)c(C(F)(F)F)c1` (stereo unspecified), for which the efficacy in experiment [1] was 12.5% (inactive). Moreover, the outcome in experiment [2], in experiment [3] and in experiment [4] was inactive.

Regarding `Nc1ccc([N+](=O)[O-])c(C(F)(F)F)c1`, in experiment [1], the efficacy is -37.2% (inactive). The result in experiment [2], in experiment [3] and in experiment [4] was inactive.

Consider `O=C1OC(CCN2CCCCC2)OC1(c1ccccc1)c1ccccc1` (stereo unspecified), for which the efficacy in experiment [1] is -23.4% (inactive). For the same compound, the outcome in experiment [2], in experiment [3] and in experiment [4] was inactive.

Take `O=c1[nH]c(=O)n([C@H]2C[C@H](O)[C@@H](CO)O2)cc1Br`: the efficacy in experiment [1] is -9.16% (inactive). Also, the outcome in experiment [2], in experiment [3] and in experiment [4] was inactive.

With `CCCCC(CC)COC(=O)c1ccccc1O` (stereo unspecified), in experiment [1], the efficacy is -34.1% (inactive). Besides, the result in experiment [2], in experiment [3] and in experiment [4] was inactive.

Take `CCCCOCCOC(=O)c1cccnc1`: in experiment [1], the efficacy is -26.3% (inactive). The outcome in experiment [2], in experiment [3] and in experiment [4] was inactive.

Take `Cc1c(I)c(=O)n(-c2ccccc2)n1C`: the efficacy in experiment [1] was -23.5% (inactive). Moreover, the outcome in experiment [2], in experiment [3] and in experiment [4] was inactive.

For the compound `O=C1NCC2(CCN(CCc3ccccc3)CC2)O1`, the efficacy in experiment [1] is 10.9% (inactive). The outcome in experiment [2], in experiment [3] and in experiment [4] was inactive.

`C[N+](C)(CCOc1ccccc1)Cc1cccs1`: the efficacy in experiment [1] is -18.5% (inactive). For the same compound, the outcome in experiment [2], in experiment [3] and in experiment [4] was inactive.

For the compound `COc1cc(C(=O)OC(COCCC(C)C)CN2CCOCC2)cc(OC)c1OC` (stereo unspecified), the efficacy in experiment [1] is 27.7% (inactive). The result in experiment [2], in experiment [3] and in experiment [4] was inactive.

Take `CC(CN(C)C)C(C)(O)Cc1ccc(Cl)cc1` (stereo unspecified): the efficacy in experiment [1] was 33.9% (inactive). In addition, the result in experiment [2] and in experiment [3] was inactive. For the same compound, the AC50 in experiment [4] was 28.2 µM (active).

As to `O=C(O)c1cc(O)c(O)c(O)c1`, the efficacy in experiment [1] was 15.2% (inactive). The result in experiment [2], in experiment [3] and in experiment [4] was inactive.

Turning to `C/C(=C(\CCO)SS/C(CCO)=C(\C)N(C=O)Cc1cnc(C)nc1N)N(C=O)Cc1cnc(C)nc1N`, the efficacy in experiment [1] is -13% (inactive). Moreover, the outcome in experiment [2], in experiment [3] and in experiment [4] was inactive.

Take `CNCC(O)c1ccc(O)c(O)c1` (stereo unspecified): the efficacy in experiment [1] is 44.4% (inactive). For the same compound, the outcome in experiment [2], in experiment [3] and in experiment [4] was inactive.

As for `Cc1cccc(C)c1OCC(=O)N[C@@H](Cc1ccccc1)[C@@H](O)C[C@H](Cc1ccccc1)NC(=O)[C@H](C(C)C)N1CCCNC1=O`, the efficacy in experiment [1] was 20.6% (inactive). Moreover, the result in experiment [2] and in experiment [3] was inactive. In addition, in experiment [4], the AC50 is 39.8 µM (active).

As to `Clc1cccc(SC2CCNCC2)n1`, the efficacy in experiment [1] was -16% (inactive). Besides, the outcome in experiment [2], in experiment [3] and in experiment [4] was inactive.

In turn, `C[C@]12CC[C@H]3[C@@H](CC[C@@]45O[C@H]4C(O)=C(C#N)C[C@]35C)[C@H]1CC[C@H]2O` had a parasite growth, % of DMSO control in experiment [5] of 70.4%. For the same compound, the parasite growth remaining, % of DMSO control (lower = more inhibition) in experiment [6] is 70.8%. Further, the parasite growth, % of control (lower = inhibition) in experiment [7] worked out at 55.7%. Besides, the growth, % of control in experiment [8] stood at 90.1%.

`CCC1(c2ccc(N)cc2)CCC(=O)NC1=O` (stereo unspecified) yielded a parasite growth, % of DMSO control in experiment [5] of 89%. In addition, the parasite growth remaining, % of DMSO control (lower = more inhibition) in experiment [6] is 103%. In addition, the parasite growth, % of control (lower = inhibition) in experiment [7] was determined as 117%. Also, in experiment [8], the growth, % of control worked out at 101%.

Source of the values: PubChem BioAssay (NCATS).
